Reference: PubChem BioAssay (EPA / NIEHS)
Results filed as inconclusive are left out. Some structures have more than one record in an assay (separate samples or runs), and their calls can disagree. Activity calls are given as the source filed them. How the source made its calls, unless noted: active means hit-call score of the fitted dose curve at least 0.9, where 1 is the maximum; inconclusive means response in the unintended direction; inactive means score below 0.9.

What was measured:
[1] = ATG_NF_kB_CIS: Attagene CIS-FACTORIAL HepG2 Assay for human Nuclear Factor Kappa B (NF-kB) (AID 2282991; active means hit-call score of the fitted dose curve at least 0.9, where 1 is the maximum; inactive means score below 0.9); details: HepG2 Attagene cis-factorial NF-kB reporter mRNA; actives raise or lower the signal
Summary of the method: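 HepG2, transient multi-reporter transfection, cis promoter elements (endogenous TFs). 24 h exposure. Total RNA → RT → PCR → 6-FAM label → HpaI → CE. Gain/loss vs DMSO.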

[2] = ATG_NRF2_ARE_CIS: Attagene CIS-FACTORIAL HepG2 Assay for human Nuclear Factor Erythroid 2 Related Factor 2 (NFR2) response to Antioxidant Response Elements (ARE) (AID 2282992; active means hit-call score of the fitted dose curve at least 0.9, where 1 is the maximum; inactive means score below 0.9;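 on AC50: reporter mRNA level measured by RT-PCR and capillary electrophoresis fluorescence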); details: HepG2 Attagene ARE/NRF2 reporter, transcription factor activity; actives raise or lower the signal
Summary of the method: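 Fluorescence intensity of reporter-specific cDNA fragments, separated by capillary electrophoresis, reflects mRNA induction in transfected HepG2 cells at 24 h. Activity is fitted bidirectionally, DMSO serving as baseline.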

[3] = ATG_Oct_MLP_CIS: Attagene CIS-FACTORIAL HepG2 Assay for human Octamer-Binding Transcription Factor (Oct) (AID 2282993; active means hit-call score of the fitted dose curve at least 0.9, where 1 is the maximum; inactive means score below 0.9); details: HepG2 Attagene cis-factorial Oct reporter, mRNA; actives raise or lower the signal
Summary of the method: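 After 24 h compound exposure, transfected HepG2 cells were lysed for total RNA; reporter-specific cDNA was PCR-amplified, fluorescently labelled and sized by capillary electrophoresis. Bidirectional curve fitting used DMSO as baseline.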

[4] = target: Cellular tumor antigen p53 (Homo sapiens) (UniProt P04637); test: ATG_p53_CIS: Attagene CIS-FACTORIAL HepG2 Assay for human p53 Transcription Factor (AID 2282994; active means hit-call score of the fitted dose curve at least 0.9, where 1 is the maximum; inactive means score below 0.9); details: HepG2 p53 cis-element reporter, Attagene mRNA; actives raise or lower the signal
Summary of the method: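 Transiently transfected HepG2 (multiple cis reporter transcription units); exposure 24 h; reporter RNA via RT-PCR, 6-FAM extension, 2 h HpaI digest at 37 C, CE detection; DMSO baseline.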

[5] = target: human Peroxisome Proliferator-activated Receptor alpha (PPARa), PPARA (gene 5465) (UniProt Q07869); test: ATG_PPARa_TRANS: Attagene TRANS-FACTORIAL HepG2 Assay for human Peroxisome Proliferator-activated Receptor alpha (PPARa) (AID 2283001);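 on AC50: potency for gain of reporter signal over DMSO so agonist or activator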
Summary of the method: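 Cells (HepG2) are transfected with multiple reporter transcription units, exposed to chemical for 24 h, then total RNA is reverse-transcribed and amplified. Labelled products are quantified by capillary electrophoresis; induction is referenced to DMSO.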

[6] = target: human Peroxisome Proliferator-activated Receptor delta (PPARd), PPARD (gene 5467) (UniProt Q03181); test: ATG_PPARd_TRANS: Attagene TRANS-FACTORIAL HepG2 Assay for human Peroxisome Proliferator-activated Receptor delta (PPARd) (AID 2283002)
Summary of the method: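 Measured quantity: GAL4-UAS reporter transcript induction in HepG2 after 24 h chemical dosing, with NR-Gal4 chimeras supplied by transient transfection. Detection by RT-PCR and capillary electrophoresis; upward fit against DMSO.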

[7] = target: Peroxisome proliferator-activated receptor gamma (Homo sapiens) (UniProt P37231); test: ATG_PPARg_TRANS: Attagene TRANS-FACTORIAL HepG2 Assay for human Peroxisome Proliferator-activated Receptor-gamma (PPARg) (AID 2283007)
Summary of the method: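 Multiplexed reporter transcription units in HepG2, 24 h dosing, reporter transcripts quantified by fluorescent RT-PCR and capillary electrophoresis. Increase over DMSO scored.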

[8] = target: human Retinoic Acid Receptor gamma (RARg), RARG (gene 5916) (UniProt P13631); test: ATG_RARg_TRANS: Attagene TRANS-FACTORIAL HepG2 Assay for human Retinoic Acid Receptor gamma (RARg) (AID 2283009)
Summary of the method: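 TRANS format measured activity of exogenous NR-GAL4 fusion (RARg) in transfected HepG2 liver cells after 24 h dosing. Induced reporter RNA was detected by RT-PCR/capillary electrophoresis fluorescence, analysed in the positive direction against DMSO.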

[9] = target: Retinoic acid receptor RXR-alpha (Homo sapiens) (UniProt P19793); test: ATG_RXRa_TRANS: Attagene TRANS-FACTORIAL HepG2 Assay for human Retinoid X Receptor alpha (RXRa) (AID 2283012)
Summary of the method: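 Measures exogenous chimeric NR-GAL4 activity in transfected HepG2 liver cells after 24 h of dosing. Induced reporter mRNA was detected by RT-PCR with capillary electrophoresis, and gain of signal was analysed against DMSO.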

[10] = target: Nuclear receptor subfamily 1 group I member 2 (Homo sapiens) (UniProt O75469); test: ATG_PXR_TRANS: Attagene TRANS-FACTORIAL HepG2 Assay for human Pregnane X Receptor (PXR) (AID 2283008)
Summary of the method: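 Transient HepG2 transfectants carrying multiplexed reporter transcription units; PXR activity read through a Gal4 chimera. 24 h exposure. RT-PCR/CE fluorescence; upward curve fit referenced to DMSO.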

[11] = target: human RAR-related Orphan Receptor gamma (RORg), RORC (gene 6097) (UniProt P51449); test: ATG_RORg_TRANS: Attagene TRANS-FACTORIAL HepG2 Assay for human RAR-related Orphan Receptor gamma (RORg) (AID 2283011)
Summary of the method: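 Activity is scored as increase in GAL4-UAS reporter mRNA over DMSO, detected by fluorescent RT-PCR and capillary electrophoresis in HepG2 cells transiently expressing a RORg-Gal4 chimera, 24 h after dosing.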

[12] = target: human Retinoic Acid Receptor beta (RARb), RARB (gene 5915) (UniProt P10826); test: ATG_RARb_TRANS: Attagene TRANS-FACTORIAL HepG2 Assay for human Retinoic Acid Receptor beta (AID 2283004)
Summary of the method: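 HepG2, transient MRTU transfection, NR–Gal4 chimera, 24 h treatment; RT-PCR plus CE fluorescence detection of reporter mRNA; gain of signal vs DMSO.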

[13] = target: Retinoic acid receptor alpha (Homo sapiens) (UniProt P10276); test: ATG_RARa_TRANS: Attagene TRANS-FACTORIAL HepG2 Assay for human Retinoic Acid Receptor alpha (RARa) (AID 2283005)
Summary of the method: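 HepG2 cells transiently transfected with multiple reporter units expressing chimeric RARα-GAL4 fusion, with GAL4-UAS-driven reporters. After 24 h compound exposure, reporter mRNA induction quantified by RT-PCR and capillary electrophoresis with fluorescent labeling; gain-of-signal fitted relative to DMSO control.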

[14] = target: human RAR-related Orphan Receptor beta (RORb), RORB (gene 6096) (UniProt Q92753); test: ATG_RORb_TRANS: Attagene TRANS-FACTORIAL HepG2 Assay for human RAR-related Orphan Receptor beta (RORb) (AID 2283010)
Summary of the method: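 Transfect HepG2 with multiple GAL4-UAS reporter transcription units; dose chemicals for 24 h; isolate RNA, reverse-transcribe and PCR-amplify reporter sequences; label, digest and resolve fragments by capillary electrophoresis; fit increases relative to DMSO.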

Measured: AC50

Sequence of Retinoic acid receptor RXR-alpha (Homo sapiens) (P19793 whole entry, looked up, the tested form may be a part): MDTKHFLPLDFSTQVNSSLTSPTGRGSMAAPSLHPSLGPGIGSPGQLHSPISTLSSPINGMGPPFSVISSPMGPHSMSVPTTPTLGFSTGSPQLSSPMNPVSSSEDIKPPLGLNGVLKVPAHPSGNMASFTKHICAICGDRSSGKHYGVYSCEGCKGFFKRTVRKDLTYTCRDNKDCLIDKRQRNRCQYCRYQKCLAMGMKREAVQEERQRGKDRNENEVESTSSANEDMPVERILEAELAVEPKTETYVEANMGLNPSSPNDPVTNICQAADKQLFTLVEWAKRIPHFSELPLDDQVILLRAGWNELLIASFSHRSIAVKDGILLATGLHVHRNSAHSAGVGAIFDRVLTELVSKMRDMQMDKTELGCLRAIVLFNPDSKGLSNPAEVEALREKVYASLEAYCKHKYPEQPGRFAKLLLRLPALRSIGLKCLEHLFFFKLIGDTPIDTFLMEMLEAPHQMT
Sequence of human Peroxisome Proliferator-activated Receptor alpha (PPARa), PPARA (gene 5465) (Q07869 whole entry, looked up): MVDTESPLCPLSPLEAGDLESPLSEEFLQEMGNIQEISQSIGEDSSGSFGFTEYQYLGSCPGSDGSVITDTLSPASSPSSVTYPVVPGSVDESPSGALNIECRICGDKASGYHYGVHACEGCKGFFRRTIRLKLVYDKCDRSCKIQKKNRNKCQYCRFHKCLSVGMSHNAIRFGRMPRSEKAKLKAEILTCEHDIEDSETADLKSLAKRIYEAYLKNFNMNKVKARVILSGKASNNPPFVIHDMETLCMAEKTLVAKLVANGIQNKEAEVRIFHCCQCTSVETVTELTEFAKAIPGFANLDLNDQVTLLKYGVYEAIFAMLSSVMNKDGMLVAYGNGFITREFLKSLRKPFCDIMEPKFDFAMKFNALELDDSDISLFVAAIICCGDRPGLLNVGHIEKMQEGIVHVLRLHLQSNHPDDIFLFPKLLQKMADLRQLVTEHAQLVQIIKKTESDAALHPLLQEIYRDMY
Sequence of Cellular tumor antigen p53 (Homo sapiens) (P04637 whole entry, looked up): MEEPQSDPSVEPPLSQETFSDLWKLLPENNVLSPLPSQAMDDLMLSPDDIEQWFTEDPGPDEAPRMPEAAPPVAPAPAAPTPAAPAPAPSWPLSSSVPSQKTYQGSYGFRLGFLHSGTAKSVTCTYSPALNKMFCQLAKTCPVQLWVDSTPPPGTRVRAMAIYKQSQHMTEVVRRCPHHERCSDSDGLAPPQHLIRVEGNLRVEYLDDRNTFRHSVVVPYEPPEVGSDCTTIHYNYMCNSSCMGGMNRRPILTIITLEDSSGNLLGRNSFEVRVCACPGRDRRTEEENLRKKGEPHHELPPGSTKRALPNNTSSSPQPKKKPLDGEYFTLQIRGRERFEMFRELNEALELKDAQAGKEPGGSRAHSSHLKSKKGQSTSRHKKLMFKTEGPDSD
Sequence of human RAR-related Orphan Receptor gamma (RORg), RORC (gene 6097) (P51449 whole entry, looked up, the tested form may be a part): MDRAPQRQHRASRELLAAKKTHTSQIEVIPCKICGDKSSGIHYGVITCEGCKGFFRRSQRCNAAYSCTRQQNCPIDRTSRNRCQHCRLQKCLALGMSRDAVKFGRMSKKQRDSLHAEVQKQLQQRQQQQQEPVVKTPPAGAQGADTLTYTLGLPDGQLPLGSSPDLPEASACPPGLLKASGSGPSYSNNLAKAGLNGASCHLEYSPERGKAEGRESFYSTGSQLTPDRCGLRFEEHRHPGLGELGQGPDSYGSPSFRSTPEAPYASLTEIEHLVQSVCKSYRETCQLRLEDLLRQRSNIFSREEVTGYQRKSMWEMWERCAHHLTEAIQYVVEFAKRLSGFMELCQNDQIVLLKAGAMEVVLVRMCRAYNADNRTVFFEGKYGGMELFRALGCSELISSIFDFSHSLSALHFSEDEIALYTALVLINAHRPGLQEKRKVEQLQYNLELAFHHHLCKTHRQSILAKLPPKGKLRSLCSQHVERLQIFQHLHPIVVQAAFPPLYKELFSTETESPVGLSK
Sequence of Nuclear receptor subfamily 1 group I member 2 (Homo sapiens) (O75469 whole entry, looked up, the tested form may be a part): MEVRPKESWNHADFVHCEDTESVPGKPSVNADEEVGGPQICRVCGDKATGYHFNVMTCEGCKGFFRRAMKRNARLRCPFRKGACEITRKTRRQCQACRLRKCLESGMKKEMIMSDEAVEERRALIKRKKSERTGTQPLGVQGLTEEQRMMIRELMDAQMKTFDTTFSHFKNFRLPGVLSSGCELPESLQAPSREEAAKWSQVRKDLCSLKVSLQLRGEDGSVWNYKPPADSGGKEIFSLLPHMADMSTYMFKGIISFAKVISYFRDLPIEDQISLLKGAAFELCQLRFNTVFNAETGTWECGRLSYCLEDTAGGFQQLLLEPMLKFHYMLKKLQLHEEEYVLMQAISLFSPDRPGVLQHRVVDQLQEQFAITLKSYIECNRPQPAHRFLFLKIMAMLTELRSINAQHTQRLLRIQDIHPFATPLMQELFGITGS
Sequence of human Retinoic Acid Receptor gamma (RARg), RARG (gene 5916) (P13631 whole entry, looked up, the tested form may be a part): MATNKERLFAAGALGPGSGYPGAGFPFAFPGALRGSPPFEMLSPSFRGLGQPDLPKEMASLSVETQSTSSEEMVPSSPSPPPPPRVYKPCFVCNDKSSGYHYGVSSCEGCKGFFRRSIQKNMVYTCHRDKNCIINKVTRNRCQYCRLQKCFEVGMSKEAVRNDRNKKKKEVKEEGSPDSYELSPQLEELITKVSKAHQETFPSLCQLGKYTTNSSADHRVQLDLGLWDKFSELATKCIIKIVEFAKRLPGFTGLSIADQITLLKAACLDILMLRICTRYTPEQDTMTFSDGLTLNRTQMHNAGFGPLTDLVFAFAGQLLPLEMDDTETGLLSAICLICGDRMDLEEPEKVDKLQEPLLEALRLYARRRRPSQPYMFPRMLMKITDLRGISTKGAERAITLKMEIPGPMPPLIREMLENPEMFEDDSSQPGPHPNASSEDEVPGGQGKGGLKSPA
Sequence of human RAR-related Orphan Receptor beta (RORb), RORB (gene 6096) (Q92753 whole entry, looked up, the tested form may be a part): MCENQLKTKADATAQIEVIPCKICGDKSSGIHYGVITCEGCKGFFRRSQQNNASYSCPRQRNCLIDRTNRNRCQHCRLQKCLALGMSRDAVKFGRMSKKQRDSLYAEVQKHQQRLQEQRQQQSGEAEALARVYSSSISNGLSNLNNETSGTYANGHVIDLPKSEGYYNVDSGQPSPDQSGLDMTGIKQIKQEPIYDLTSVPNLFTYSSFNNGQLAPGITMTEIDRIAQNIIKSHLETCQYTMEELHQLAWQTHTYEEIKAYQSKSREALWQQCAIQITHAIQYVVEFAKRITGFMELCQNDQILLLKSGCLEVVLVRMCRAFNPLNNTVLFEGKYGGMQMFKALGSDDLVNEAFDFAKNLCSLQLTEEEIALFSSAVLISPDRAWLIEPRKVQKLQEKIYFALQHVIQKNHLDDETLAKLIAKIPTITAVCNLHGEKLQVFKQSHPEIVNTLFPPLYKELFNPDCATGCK
Sequence of Peroxisome proliferator-activated receptor gamma (Homo sapiens) (P37231 whole entry, looked up): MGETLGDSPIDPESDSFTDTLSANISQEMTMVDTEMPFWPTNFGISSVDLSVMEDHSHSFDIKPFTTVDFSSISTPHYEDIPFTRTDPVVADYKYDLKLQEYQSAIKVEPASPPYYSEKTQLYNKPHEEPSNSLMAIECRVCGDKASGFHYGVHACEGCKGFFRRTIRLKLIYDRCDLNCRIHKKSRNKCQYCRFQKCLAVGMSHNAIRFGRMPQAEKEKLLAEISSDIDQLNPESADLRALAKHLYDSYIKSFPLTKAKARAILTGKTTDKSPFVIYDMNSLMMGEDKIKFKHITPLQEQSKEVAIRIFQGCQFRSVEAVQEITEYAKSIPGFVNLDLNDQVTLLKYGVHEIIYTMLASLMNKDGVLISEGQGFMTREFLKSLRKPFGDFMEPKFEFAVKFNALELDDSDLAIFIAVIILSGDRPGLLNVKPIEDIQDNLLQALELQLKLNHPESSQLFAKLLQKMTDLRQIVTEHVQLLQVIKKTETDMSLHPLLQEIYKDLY
Sequence of human Peroxisome Proliferator-activated Receptor delta (PPARd), PPARD (gene 5467) (Q03181 whole entry, looked up, the tested form may be a part): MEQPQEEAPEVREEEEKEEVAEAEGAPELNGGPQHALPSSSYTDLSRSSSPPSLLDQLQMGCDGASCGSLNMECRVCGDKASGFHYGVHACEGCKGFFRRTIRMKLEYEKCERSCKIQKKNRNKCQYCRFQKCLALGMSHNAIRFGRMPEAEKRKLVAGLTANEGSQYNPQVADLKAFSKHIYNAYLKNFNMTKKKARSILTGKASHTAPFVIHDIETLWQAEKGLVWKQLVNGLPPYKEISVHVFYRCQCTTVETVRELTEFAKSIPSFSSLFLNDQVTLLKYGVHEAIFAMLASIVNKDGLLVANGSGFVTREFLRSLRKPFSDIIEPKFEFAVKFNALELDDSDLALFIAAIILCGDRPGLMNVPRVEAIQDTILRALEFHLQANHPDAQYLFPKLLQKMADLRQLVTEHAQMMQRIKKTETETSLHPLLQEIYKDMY
Sequence of Retinoic acid receptor alpha (Homo sapiens) (P10276 whole entry, looked up, the tested form may be a part): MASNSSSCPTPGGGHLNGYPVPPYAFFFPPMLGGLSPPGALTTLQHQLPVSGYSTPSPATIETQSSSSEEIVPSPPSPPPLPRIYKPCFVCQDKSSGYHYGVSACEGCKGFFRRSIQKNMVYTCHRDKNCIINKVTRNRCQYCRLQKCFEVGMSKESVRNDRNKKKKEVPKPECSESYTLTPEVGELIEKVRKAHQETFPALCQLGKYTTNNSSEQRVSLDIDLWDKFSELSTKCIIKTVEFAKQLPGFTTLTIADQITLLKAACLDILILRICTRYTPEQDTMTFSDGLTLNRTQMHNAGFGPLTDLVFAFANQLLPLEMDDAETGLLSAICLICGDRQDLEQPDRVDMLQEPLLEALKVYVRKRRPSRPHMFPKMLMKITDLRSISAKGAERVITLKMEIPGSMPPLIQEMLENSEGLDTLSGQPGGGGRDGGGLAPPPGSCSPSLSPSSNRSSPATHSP

CCCCCCOC(=O)c1ccc(O)cc1
active: [1] 62.5 µM | [3] 57 µM | [4] 52.2 µM | [5] 63.7 µM | [7] 23.2 µM
inactive: [2] | [6] | [8] | [9]

COC(=O)CC(C(C)=O)C(=O)OC (stereo not given)
inactive: [1] | [2] | [3] | [4] | [5] | [6] | [7] | [10]

CCc1cccc(CC)c1NC(=O)C(=O)O
inactive: [1] | [2] | [3] | [4] | [5] | [6] | [11]

CCOC(OCC)C(=O)c1ccccc1
not listed: [5] | [6] | [8] | [10] | [11]
inactive: all other assays above

CC=O
inactive: [1] | [2] | [3] | [4] | [12] | [11] | [9]

CC(C)CCOCCC(C)C
inactive: [1] | [2] | [3] | [4] | [13] | [11] | [9]

Cc1cc(=O)oc2cc(O)ccc12
active: [10] 12 µM
inactive: [1] | [2] | [3] | [4] | [6] | [7] | [10] | [14] | [9]

O=C(C=C(O)C(F)(F)F)C(F)(F)F
inactive: [1] | [2] | [3] | [4] | [7] | [10] | [8] | [9]

COc1ccccc1NC(=O)c1cc2ccccc2cc1O
active: [3] 26.7 µM | [4] 17.4 µM | [7] 8.06 µM | [10] 1.23 µM
inactive: [1] | [2] | [5] | [8]

C=CC(=O)OCC(CO)(COCC(COC(=O)C=C)(COC(=O)C=C)COC(=O)C=C)COC(=O)C=C
inactive: [2] | [5] | [7] | [10] | [11] | [9]
active: [1] 0.817 µM | [3] 2.89 µM | [4] 2.86 µM

CC1CCC(C(=O)O)CC1 (stereo not given)
inactive: [1] | [2] | [3] | [4] | [6] | [13] | [7] | [9]

CCCCCCCCCCCCOC(=O)c1cc(O)c(O)c(O)c1
inactive: [1] | [4] | [13] | [8] | [9]
active: [2] 2.95 µM | [3] 11.1 µM | [5] 43.9 µM | [7] 20.8 µM | [10] 10.6 µM
